CHX counter – Cycloheximide Counterscreen for Small Molecule Inhibitors of Shiga Toxin; cell reporter, cycloheximide protein synthesis inhibition counterscreen; hit rate 12% among 300,000; AID 2314, 2010; max response, %; in the data active = max response mostly above about 13%, no sharp cut-off; inactive = mostly below about 14%; note: read at 38.3 µM for the half of the compounds with a filed dose
Shiga toxin inh – A qHTS for Small Molecule Inhibitors of Shiga Toxin; Vero cells, Shiga toxin protein synthesis inhibition reporter; inhibition, % at 38.7 µM; hit rate 9.2% among 290,000; in the data active = inhibition mostly above about 28%, no sharp cut-off; inactive = mostly below about 43%
NS1 function inh – qHTS Assay for Inhibitors of Influenza NS1 Protein Function | Potency, µM (highest dose often 46.1 µM) | hit rate 0.4% among 270,000 | AID 2326, 2010; calls by dose curve; note: actives are rising curves; nearly all actives have a fitted effect of over 50% in size
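Read-out: OD600 growth recovery of NS1-expressing budding yeast. Cells grown overnight at 30C in -URA glucose medium, washed, resuspended and diluted 1:100 in 2% galactose assay medium, pH 6.0. Same strain lacking NS1 served as positive control.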
Pf growth 96h – Primary qHTS for delayed death inhibitors of the malarial parasite plastid, 96 hour incubation; P. falciparum luciferase reporter growth, 96 h; Potency, µM (top dose mostly 28.7 µM), usual class: inhibitors; hit rate 6.9% among 320,000
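Compounds incubated with erythrocytes infected by luciferase-expressing P. falciparum (2% hematocrit, 0.05% parasitemia final) for 96 hours, 37 C in 5% CO2. Growth inhibition scored as decreased luciferase luminescence.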
SARS PLP yeast – qHTS of Yeast-based Assay for SARS-CoV PLP | hit rate 0.19% among 330,000 | S. cerevisiae expressing SARS-CoV PLpro, growth rescue | AID 485353, 2010 | Potency, µM (doses to about 32.9 µM), hits mostly activators; calls by dose curve; note: nearly all actives have a fitted effect of over 55% in size
Pf growth 48h – Primary qHTS for delayed death inhibitors of the malarial parasite plastid, 48 hour incubation; P. falciparum luciferase growth in erythrocytes, 48 h; Potency, µM (titrated, usually from 28.7 µM), usual class: inhibitors; hit rate 5.9% among 310,000
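Erythrocytes infected with P. falciparum carrying an integrated firefly luciferase reporter (2% hematocrit, 0.1% parasitemia final) were exposed to compounds in RPMI 1640 with 0.5% Albumax at 37 C, 5% CO2. Growth inhibition was scored as reduced luminescence.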
Each line names hits and unclear results; the compound was inactive in the other large screens; ! = not confirmed by another sample. The list is not random: actives were taken first. Their share in the collection is about 21%. Unless noted, calls come from the whole dose curve; as a rule, active = well fitted inhibition curve with a large enough effect; inconclusive = small, poorly fitted or top-dose-only effect, or another doubt; inactive = no such curve, though single readings can be large or run the other way.

COCCNC(=O)CCc1c(C)nc2c(-c3ccc(F)cc3)c(C)nn2c1C	Pf growth 96h 13.1µM (no result: Pf growth 48h)
O=C1NC(=Nc2cccc([N+](=O)[O-])c2)SC1(CO)CO	none
Cc1ccc(Cc2c(C)nc3nc(SCC(=O)NCCCN4CCCCCC4)nn3c2C)cc1	Pf growth 96h 10µM, Pf growth 48h inconclusive
O=C(Cc1ccccc1F)Nc1nc(-c2cccnc2)cs1	Pf growth 48h inconclusive
N#C/C(=C\Nc1ccc2c(c1)OCCO2)c1nc(-c2ccccc2)cs1	none
CC(=O)c1ccc(N2Cc3ccccc3C3(CCOCC3)C2=N)cc1	CHX counter 28
Cn1c(N)c(C(=O)COC(=O)c2cc(C3CC3)nc3ccccc23)c(=O)n(C)c1=O	Pf growth 96h inconclusive, Pf growth 48h inconclusive
COc1ccc(S(=O)(=O)N(C)C)cc1NC(=O)Cc1cccs1	none (no result: NS1 function inh)
NC(=S)Nc1nccc(-c2cccs2)n1	CHX counter 41, Shiga toxin inh 61 (no result: NS1 function inh)
O=C(CCC1CCCCC1)Nc1ccccc1C(=O)N1CCOCC1	none
O=C(NCCC1=CCCCC1)C(=O)NCC1OCCCN1S(=O)(=O)c1ccc(F)cc1 (stereo unspecified)	none (no result: NS1 function inh)
COc1ccc(C(=O)N2N=C3CC(C)(C)OCC3C2c2ccccc2)cc1 (stereo unspecified)	Pf growth 96h inconclusive
Cc1ccc(S(=O)(=O)N2c3ccccc3NC(=O)C2CC(=O)Nc2ccccc2)cc1 (stereo unspecified)	Pf growth 96h 12µM, Pf growth 48h inconclusive
CN(C)c1cc[n+](CC(=O)Nc2cccc([N+](=O)[O-])c2)cc1	NS1 function inh inconclusive, Pf growth 96h inconclusive, Pf growth 48h inconclusive
COc1ccc(OC)c(C(c2nnnn2C2CCCC2)N2CCN(c3ccccc3F)CC2)c1 (stereo unspecified)	Pf growth 96h inconclusive, Pf growth 48h 4.15µM
COc1ccc(C2CC(c3ccccc3OC(C)=O)=NN2C(C)=O)cc1 (stereo unspecified)	CHX counter 30, Shiga toxin inh 49, Pf growth 48h inconclusive
Cc1occc1C(=O)Nc1ccccc1C#N	none
CCOc1ccc(S(=O)(=O)N(C)c2ccc(OCC(=O)NCCc3ccc(OC)cc3)cc2)cc1	Pf growth 96h 3.3µM
COc1ccc(CNC(=O)COC(=O)C(CCSC)NC(=O)c2ccco2)cc1OC (stereo unspecified)	none (no result: CHX counter, Shiga toxin inh, NS1 function inh)
Cc1ccc(Cn2ccc(C3CC3)n2)cc1	CHX counter 61.9 (no result: NS1 function inh)
O=C(COC(=O)c1cc(S(=O)(=O)N2CCOCC2)ccc1O)NCCc1ccccc1	none (no result: Pf growth 96h)
CC(=O)c1ccc(C(=O)N2CCc3c([nH]c4ccccc34)C2c2cccc(C)n2)s1 (stereo unspecified)	Pf growth 96h 13.1µM, Pf growth 48h inconclusive
COc1ccc(CN(C)C2c3ccccc3-c3ccccc32)cc1	Pf growth 96h 11.7µM, Pf growth 48h inconclusive
Cc1ccc(C(=O)NCCN2C3=NC[C@H](C(C)C)N3C[C@H]2Cc2ccc(O)cc2)cc1Br	Pf growth 96h 2.6µM, Pf growth 48h 4.7µM
O=C(C[n+]1ccccc1)Nc1ccccc1[N+](=O)[O-]	none
CCOc1ccc(NC(=O)c2sc3nc(N4CCOCC4)c4c(c3c2N)CC(C)(C)OC4)cc1	Pf growth 96h inconclusive, Pf growth 48h inconclusive
Cc1nc(C)c(CC(=O)N2CCc3c([nH]c4ccccc34)C2c2ccccn2)s1 (stereo unspecified)	Pf growth 96h 10.4µM, Pf growth 48h inconclusive
O=C1CS/C(=N/N=C/c2ccccc2OS(=O)(=O)c2ccccc2)N1	Pf growth 96h inconclusive
Cc1csc(NC(=O)c2sc3nc(-c4cccs4)ccc3c2N)n1	CHX counter 41, Shiga toxin inh 69, SARS PLP yeast inconclusive, Pf growth 48h inconclusive
CCCCCC(=O)Nc1ccc2oc(-c3cncc(Br)c3)nc2c1	CHX counter 25.8, Pf growth 96h inconclusive
CCOc1ccc(NC(=O)C(=O)NCC2CCCN2CC)cc1 (stereo unspecified)	none
CC(=O)c1ccc(N2CCN(C(=O)C(=O)c3cn(CC(=O)N4CCCCCC4)c4ccccc34)CC2)cc1	NS1 function inh inconclusive, Pf growth 96h inconclusive, Pf growth 48h inconclusive
O=C(Nc1ccc2c(c1)CCC2)c1ccc(F)cc1	CHX counter 30
Cc1ccc(S(=O)(=O)NCc2ccc(C(=O)N3CCN(c4ccccc4)CC3)cc2)cc1	Pf growth 48h inconclusive
COc1ccc(OCc2cccc(C(=O)NN)c2)cc1	CHX counter 124.2, Shiga toxin inh 139.9
O=C(O)c1cc(N/N=C/c2ccc3c(c2)OCCO3)ccc1Cl	CHX counter 109, Shiga toxin inh 116
O=C(c1cccs1)N1N=C(c2ccccc2)CC1c1ccccc1 (stereo unspecified)	Pf growth 96h 2.62µM, Pf growth 48h inconclusive
CCCc1ccc(OCc2ccc(C(=O)NN)o2)c(OC)c1	CHX counter 22.2, Shiga toxin inh 41.0
NC(=O)C1CCCN(CC(=O)Nc2ccccc2C(=O)NC2CC2)C1 (stereo unspecified)	none (no result: CHX counter, Shiga toxin inh, NS1 function inh)
COc1cccc(CN2CC(C(=O)N3CCN(C(C)C)CC3)CCC2=O)c1 (stereo unspecified)	none
O=C(c1ccccc1)[C@@H]1[C@@H](C(=O)c2ccc(F)cc2)[C@@]2(C(=O)Nc3ccccc32)[C@H]2c3ccccc3C=CN12	Pf growth 96h inconclusive, Pf growth 48h 14.7µM
Cc1nn(Cc2ccccc2Cl)c(C)c1NC(=O)CCCn1nc([N+](=O)[O-])c(Cl)c1C	Pf growth 96h 4.7µM, SARS PLP yeast inconclusive
CCOC(=O)c1sc2nc(C)nc(SCC(=O)N(C)C3CCS(=O)(=O)C3)c2c1C (stereo unspecified)	none (no result: NS1 function inh)
CC(NC(=O)Nc1cccc([N+](=O)[O-])c1)(C(F)(F)F)C(F)(F)F	Pf growth 96h inconclusive, Pf growth 48h inconclusive
Cc1ccc(S(=O)(=O)NCCC2(C(C)C)CCOC(C)(C)C2)cc1 (stereo unspecified)	Pf growth 48h inconclusive (no result: Pf growth 96h)
CCOc1ccc(NS(=O)(=O)c2csc(C(N)=O)c2)cc1	Pf growth 48h 1.9µM
O=C(NCc1cc(C(F)(F)F)cc(C(F)(F)F)c1)C1CC(c2c(Cl)cccc2Cl)=NO1 (stereo unspecified)	Pf growth 96h inconclusive, SARS PLP yeast inconclusive
CCCCC1(O)CC(C(F)(F)F)=NN1C(=O)COc1ccccc1 (stereo unspecified)	Pf growth 96h 0.117µM
O=C(O)CSc1nc2sc3c(c2c(=O)n1Cc1ccccc1)CCCCC3	CHX counter 26, Shiga toxin inh 40
O=C(CCCCCn1c(SCc2ccncc2)nc2ccccc2c1=O)NCc1ccco1	Pf growth 48h 8.3µM
COc1cccc(CCc2nnc(CCC(=O)N3CCN(Cc4ccccn4)CC3)o2)c1	none
Cc1cc(C)cc(C(=O)NC(CC(N)=O)c2ccc(N3CCCCCC3)c([N+](=O)[O-])c2)c1 (stereo unspecified)	NS1 function inh inconclusive
N#Cc1ccsc1NC(=O)COC(=O)c1cc(Br)ccc1O	CHX counter 45.0, Shiga toxin inh 84.1, Pf growth 48h inconclusive
COc1ccccc1-n1nc(C(=O)O)c2ccccc2c1=O	Pf growth 96h inconclusive
COc1ccc(OCC(=O)N2CCC(n3nccc3NC(=O)C3CC3)CC2)cc1	Pf growth 96h inconclusive
CCNC(=S)/N=C(/Nc1ccc(OC)cc1)Nc1nc(C)cc(C)n1	Pf growth 96h inconclusive, Pf growth 48h inconclusive
CCOC(=O)c1c[nH]c2cc(OCC(C)C)c(OCC(C)C)cc2c1=O	Pf growth 96h 0.038µM, Pf growth 48h 0.054µM (no result: CHX counter, Shiga toxin inh, NS1 function inh, SARS PLP yeast)
